From PubChem
Most compounds without a hit are left out; they make up all but 9.3% or so of the library.
FLuc counter: firefly luciferase modulation, counter-screen for miR-21 project; AID 588342; P08659; 360,000 tested, 6.9% active; purified FLuc, Km substrates, luminescence inhibition; Potency, µM (highest dose often 57.5 µM), without a hit: at the highest dose activity change, negative = inhibition, most hits filed as inhibitors;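 note: plate controls were vehicle for no effect and reference inhibitor for full effect; nearly all actives have a fitted effect of over 55% in size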
Target sequence (P08659 whole entry, looked up): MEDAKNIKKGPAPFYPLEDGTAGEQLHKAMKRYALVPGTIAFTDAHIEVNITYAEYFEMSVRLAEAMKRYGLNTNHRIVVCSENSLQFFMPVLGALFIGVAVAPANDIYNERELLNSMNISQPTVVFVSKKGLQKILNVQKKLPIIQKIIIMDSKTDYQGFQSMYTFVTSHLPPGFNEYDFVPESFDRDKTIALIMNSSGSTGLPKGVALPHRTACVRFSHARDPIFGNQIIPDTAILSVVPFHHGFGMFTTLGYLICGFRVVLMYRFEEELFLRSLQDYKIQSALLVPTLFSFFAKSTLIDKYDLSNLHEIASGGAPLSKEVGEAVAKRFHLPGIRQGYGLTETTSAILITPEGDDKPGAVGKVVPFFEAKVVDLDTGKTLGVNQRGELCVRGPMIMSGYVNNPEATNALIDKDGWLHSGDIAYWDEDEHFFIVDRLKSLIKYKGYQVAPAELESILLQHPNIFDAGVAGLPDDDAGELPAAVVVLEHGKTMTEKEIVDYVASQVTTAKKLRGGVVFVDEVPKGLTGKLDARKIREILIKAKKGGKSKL
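Purified P. pyralis luciferase, 10 nM final, with Km-level 10 uM D-luciferin and 10 uM ATP in 50 mM Tris acetate pH 7.5, 10 mM Mg acetate, 0.01% Tween-20, 0.05% BSA; 6-point qHTS titration about 60 µM downward; luminescence read.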
ELG1 DNA repair: ELG1-dependent DNA repair inhibition; AID 504467; HEK293T ELG1-luciferase reporter, luminescence, 16 h; DNA damage induced by 5-fluorouridine; Potency, µM (highest dose often 46.1 µM), without a hit: at the top dose activity change, negative = inhibition, usual class: inhibitors; 330,000 tested, 2.3% active; note: % is set by controls: 0 for no effect and ±100 for the full control effect; nearly all actives have a fitted effect of over 55% in size
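Overnight (16 hr) co-exposure of 2,000 cells/well to 5-fluorouridine and compound at 37 °C preceded detection. Luciferase was quantified via ONE-Glo luminescence; loss of signal denotes inhibition.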
Rab9 promoter act: activators of Rab9 promoter; 320,000 tested, 2.8% active; AID 485297; Potency, µM (series often up to 9.22 µM), for inactives: top-dose activation, negative = inhibition, usual class: activators; Huh7 Rab9 promoter-luciferase reporter, luminescence, 24 h; note: % of control where 0% means no effect; nearly all actives have a fitted effect of over 60% in size
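Steps: seed 1500 Huh7 Rab9-luc cells per well, rest 2 h at 37 °C; add compound in DMSO; incubate 24 h; add luciferase reagent, 10 min ambient; read luminescence.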
NPC1 promoter act: activators of NPC1 promoter; Huh7 NPC1 promoter luciferase reporter, 24 h; Potency, µM (highest dose often 9.22 µM), inactives show top-dose activation, hits mostly activators; 320,000 tested, 2.4% active; AID 485313; note: % of control where 0% means no effect; nearly all actives have a fitted effect of over 60% in size
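In 1536-well qHTS, Huh7 cells harboring an NPC1 promoter–luciferase construct received compound for 24 h; activation was quantified by luminescence following luciferase reagent addition.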
SMN2 splice enh: SMN2 splice variant enhancement. Potency, µM (doses to about 46.1 µM), inactives show at the highest dose activity change, positive = activation, usual class: activators. 210,000 tested, 2.8% active. HEK293 SMN2-luciferase splicing reporter, luminescence, 30-36 h; note: % of control where 0% means no effect; nearly all actives have a fitted effect of over 55% in size
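HEK293 cells carry an SMN2 minigene-luciferase reporter in which exon 7 inclusion puts luciferase in frame. Cells were seeded at 2000 cells/well, attached for 10-12 hours, then exposed to compounds for 30-36 hours at 37C before ONE-Glo luminescence.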
ELG1 genotox: inducers of genotoxicity in HEK293T ELG1-luciferase cells; HEK293T ELG1-luciferase reporter, luminescence, 16 h; Potency, µM (series often up to 46 µM), for inactives: top-dose activity change, positive = activation, hits mostly activators; 330,000 tested, 1.3% active; AID 504466; note: % of control where 0% means no effect; nearly all actives have a fitted effect of over 60% in size
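Quantitative HTS format in 1536-well plates. HEK293T ELG1-luciferase reporter cells receive test compound and are incubated 16 hr at 37 °C, 5% CO2; ONE-Glo added, 30 min room temperature, then luminescence read.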
* = called active by the depositor; u = inconclusive; x = no result given. Calls come from the whole dose curve; as a rule, active = well fitted curve in the direction sought with a large enough effect; inconclusive = small, poorly fitted or top-dose-only effect, or another doubt; inactive = no such curve, though single readings can be large; an effect the other way counts as inactive or inconclusive. Potency is the fitted concentration of half-maximal effect.

SMILES	FLuc counter	ELG1 DNA repair	Rab9 promoter act	NPC1 promoter act	SMN2 splice enh	ELG1 genotox
Nc1ccc2nc(CCCCc3nc4ccccc4[nH]3)[nH]c2c1	4%	-6%	0%	-10%	x	-3%
Cc1ccc(NC(=O)COc2ccc(Br)cc2CO)cc1S(=O)(=O)N1CCOCC1	x	21µM*	x	x	x	-12%
Cc1cccc(/C(N)=N/OC(=O)c2ccc(F)cc2)c1	0.27µM*	u	1.6µM*	1µM*	u	u
CCCC(=O)Nc1c2c(nc3ccccc13)N(c1ccccc1)CC2	2%	-18%	-2%	-1%	x	-5%
CC(/C=N/NC(=O)c1ccccn1)=C\c1ccco1	3.8µM*	u	1.4µM*	1.4µM*	x	u
O=C(N/N=C1/CCSC1)c1cccc([N+](=O)[O-])c1	0%	-1%	1%	0%	4%	-1%
CC(C)c1ccc(/C=N/NC(=O)c2ccc(-n3cnnn3)cc2)cc1	5.4µM*	u	-1%	-1%	x	-6%
COc1ccc(N2CCN(S(=O)(=O)c3cc4c(cc3C)N(C(C)=O)CCO4)CC2)cc1	0%	u	3%	-3%	x	-3%
COCCN(C(=O)CNC(=O)c1cccs1)C(C(=O)NC(C)(C)C)c1ccccc1 (centres undefined)	u	2%	2%	-3%	5%	2%
CCOC(=O)N1CCN(C(=O)COc2cccc3c2CCN(CC)C3=O)CC1	-1%	-2%	-2%	0%	16%	10%
Cc1cc(C)c2c(n1)sc1c(=O)n(CC(=O)c3ccccc3)cnc12	11µM*	12%	u	u	x	u
O=C(Nc1ccc(N2CCOCC2)c(Cl)c1)c1ccco1	9.5µM*	u	3.5µM*	1.4µM*	13µM*	2.6µM*
O=C(NC1CC1)c1cccc(NC(=O)c2cn3ccccc3n2)c1	x	u	3.2µM*	u	x	12%
O=C(O)c1cccc(NC(=S)NC(=O)c2ccncc2)c1	u	14%	2%	-1%	8%	4%
CCOc1ccc(NC(=O)/C(C#N)=C/c2cn(CC(=O)O)c3ccccc23)cc1	19µM*	u	-2%	0%	x	1%
CCOC(=O)c1c(S(=O)(=O)Nc2cccc(-c3ccno3)c2)c(C)n(C)c1C	2%	-3%	-2%	0%	x	3%
COc1ccc(NC(=S)N(CCc2nc3cc(C)c(C)cc3[nH]2)Cc2cccnc2)cc1	-5%	16µM*	0%	-5%	8%	-5%
COC(=O)c1ccccc1NC1=C/C(=N\S(=O)(=O)c2ccc(C(=O)O)cc2)c2ccccc2C1=O	u	u	-5%	-29%	x	-13%
Clc1ccc(-c2noc(CSc3nnc(-c4ccncc4)n3-c3ccccc3)n2)cc1	-1%	16µM*	-6%	0%	x	-16%
COc1ccc(/C=N/NC(=O)c2cccnc2)cc1COc1ccc([N+](=O)[O-])c(C)c1	-19%	15µM*	-20%	-21%	x	-5%
COc1ccc(C(=O)NCc2csc(-c3cccs3)n2)cc1	-2%	-15%	-2%	0%	x	-4%
Nc1ncc(Br)cc1N=Cc1ccccc1	3.4µM*	u	3.5µM*	21%	13µM*	u
S=C(NCCc1ccccc1)NCc1cccs1	u	u	u	u	10µM*	u
COc1ccc(S(=O)(=O)N2CCCCCC2)cc1C(=O)N1CCN(c2ccccc2O)CC1	4%	13µM*	-13%	-3%	x	-4%
O=C(COc1ccccc1Br)Nc1ccc2c(c1)OCCCO2	2.1µM*	u	1.4µM*	1.3µM*	x	u
SMILES	FLuc counter	ELG1 DNA repair	Rab9 promoter act	NPC1 promoter act	SMN2 splice enh	ELG1 genotox
Clc1ccc(-n2nnc(-c3nccs3)n2)cc1Cl	1.9µM*	u	0.89µM*	1.6µM*	x	5.2µM*
O=C(COC(=O)c1ccc(F)cc1F)Nc1cccnc1Cl	4%	9%	-7%	2%	x	5%
CC(C)CCN(C(=O)Nc1ccc(Cl)cc1)C1CCN(C(C)C)CC1	-11%	0%	11%	2%	-24%	-3%
CC(=O)OC[C@H]1O[C@@H](n2ncc(=O)[nH]c2=O)[C@H](OC(C)=O)[C@@H]1OC(C)=O	-2%	u	1%	-5%	10µM*	-13%
Cc1cc(C(=O)Nc2ccc3[nH]ccc3c2)no1	11µM*	u	2.8µM*	2.2µM*	x	u
CCOc1ccc(CC(=O)N2CCC3(CC2)NCCc2[nH]cnc23)cc1	3%	12%	-5%	0%	x	0%
CCCC(NC(=O)CCc1c(C)c2cc3c4c(oc3c(C)c2oc1=O)CCCC4)C(=O)O (centres undefined)	u	14%	2%	1%	x	0%
O=C(NCCCN1CCOCC1)c1cc(-c2ccc3c(c2)OCO3)nc2ccccc12	u	-11%	2%	0%	4%	-5%
COc1cccc(NC(=O)COC(=O)c2c(F)cccc2F)c1	11µM*	13%	-3%	-2%	14%	2%
Cc1ccc(S(=O)(=O)Nc2c(C)n(C)n(-c3ccccc3)c2=O)cc1C(=O)NCc1ccccc1	2%	-3%	-4%	0%	x	-2%
CCN(CC)C(=O)CSc1nc2c(sc(=S)n2-c2ccccc2)c(=O)n1-c1ccccc1OC	0%	u	-1%	-5%	x	-7%
O=C(Nc1ccc(Oc2nnc(-c3ccccc3)c3ccccc23)cc1)c1ccccc1	-1%	23µM*	1%	-3%	-2%	-2%
O=C(O)c1ccc(S(=O)(=O)N2CCCC2)cc1	0%	-1%	4%	0%	x	-5%
Cc1ccc(-n2nc3ccc(NC(=O)c4ccc5c(c4)OCO5)cc3n2)cc1	-1%	16%	7%	0%	-13%	1%
Cc1ccc2c(COC(=O)c3c(C)noc3C)cc(=O)oc2c1	u	-1%	5%	-22%	-25%	3%
CN(C)S(=O)(=O)c1cccc(C(=O)Nc2ccc3c(c2)CCC3)c1	1.7µM*	u	0.63µM*	1.3µM*	x	4µM*
COc1ccc(NC(=O)c2cc(-c3ccc4c(c3)OCO4)on2)cc1	-8%	1%	-2%	-1%	x	3%
O=C(CSc1nc2ccccc2nc1N1CCCC1)Nc1ccc(F)cc1	4%	1%	0%	0%	x	1%
COc1ccccc1NC(=O)c1ccc2c(Cl)c3c(nc2c1)CCCC3	7.6µM*	x	x	x	1%	x
CCO/N=C/C(=O)Nc1ccc(F)cc1F	-4%	u	15%	0%	x	5%
CC(C)c1cc(C(=O)NNC(=S)NC2CCCCC2)cs1	u	u	u	4µM*	x	u
